Among the test systems are NCI-H23 lung; NCI-H226 lung; NCI-H322M lung; HOP-62 NSCLC; NCI-H460 lung; HOP-92 NSCLC; NCI-H522 lung; A549/ATCC NSCLC; 786-0 renal; COLO 205 colon; DU-145 prostate; K-562 leukemia; MALME-3M melanoma; MDA-MB-231 breast; RXF 393 renal; SF-268 CNS; SF-295 CNS; SF-539 CNS; UACC-257 melanoma; M14 melanoma.
Test in all cases: NCI-60 one-dose screen, 48 h (100 = growth as untreated, 0 = no growth, -100 = all killed)
Conditions in all cases: 10 µM unless noted

The panel holds about 83,000 compounds, 20% with a hit somewhere; the sample as a whole holds those more often.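 Assay: single dose, 48 h. Readout: percent growth (0 = no net growth; negative = cell death). Active: <10.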 Values without a mark were called inactive. Calls of active or inactive are those of the source.

Regarding `COc1cc(-c2cc(-c3ccc(Nc4ncnc5cc(Cl)ccc45)cc3)nc(N3CCN(C)CC3)n2)cc(OC)c1OC`, the growth in the assay with NCI-H23 lung is 108%; in the assay on NCI-H226 lung it was 50.5%; in the assay on NCI-H322M lung, 104%; in the assay with HOP-62 NSCLC it was 94.4%; in the assay on NCI-H460 lung, 100%; in the assay with HOP-92 NSCLC, 77.7%. The growth with NCI-H522 lung is 85.8%; in the assay with A549/ATCC NSCLC it was 89.2%; in the assay on 786-0 renal, 45.2%; with COLO 205 colon, 90.6%; with DU-145 prostate, 98.9%; in the assay on K-562 leukemia, 56%. The growth in the assay with MALME-3M melanoma was 71%; in the assay on MDA-MB-231 breast, 51.7%; with RXF 393 renal, -1.57% (active); with SF-268 CNS it was 76.9%; in the assay with SF-295 CNS, 111%; in the assay with SF-539 CNS, 32.9%. Moreover, the figures for the growth in the assay on UACC-257 melanoma and with M14 melanoma were 117% and 80.8%, respectively.

As for `O=C(CBr)CN1C(=O)c2ccccc2C1=O`, the growth in the assay with NCI-H23 lung is 95.1%; in the assay on NCI-H226 lung, 98.7%; in the assay on NCI-H322M lung, 101%; in the assay with HOP-62 NSCLC, 97.9%; with NCI-H460 lung, 108%; in the assay on HOP-92 NSCLC, -10.6% (active). Further, the growth was 101% in the assay on NCI-H522 lung; 103% with A549/ATCC NSCLC; 101% in the assay on 786-0 renal; 101% in the assay on COLO 205 colon; 104% in the assay on DU-145 prostate; 89.7% with K-562 leukemia. Besides, the growth in the assay on MALME-3M melanoma is 100%; in the assay on MDA-MB-231 breast, 107%; in the assay on RXF 393 renal, 120%; in the assay on SF-268 CNS, 99.1%; in the assay on SF-295 CNS, 101%; in the assay with SF-539 CNS it was 96.2%. The growth with UACC-257 melanoma was 101%; in the assay with M14 melanoma it was 104%.

On to `COc1ccc(C(c2cc(OC)c(OC)c(OC)c2)N2CCCC2)cc1` (stereo not given), for which the growth with NCI-H23 lung was 85.3%; in the assay with NCI-H226 lung it was 87.6%; in the assay with NCI-H322M lung, 87.5%; in the assay on HOP-62 NSCLC it was 79.5%; with NCI-H460 lung, 84.3%; in the assay on HOP-92 NSCLC, 85.5%. Also, the growth with NCI-H522 lung was 58.5%; in the assay on A549/ATCC NSCLC, 77.7%; in the assay with 786-0 renal it was 93.4%; in the assay with COLO 205 colon it was 71.2%; with DU-145 prostate it was 103%; in the assay on K-562 leukemia it was 25.3%. Also, the growth with MALME-3M melanoma was 85.3%; in the assay on MDA-MB-231 breast, 80.8%; in the assay on RXF 393 renal, 103%; with SF-268 CNS it was 84.3%; in the assay with SF-295 CNS, 69.7%; in the assay on SF-539 CNS it was 95.7%. Besides, the growth in the assay on UACC-257 melanoma is 74.6%; with M14 melanoma it was 60.1%.

Regarding `COc1ccc2c(c1)c(-c1nonc1-c1c[nH]c3ccc(Br)cc13)cn2C`, the growth is 55.6% with NCI-H23 lung; 84.6% in the assay with NCI-H226 lung; 55.8% in the assay on NCI-H322M lung; 29.6% in the assay on HOP-62 NSCLC; 23.7% in the assay on NCI-H460 lung; 75.6% in the assay on HOP-92 NSCLC. The growth was 11.3% in the assay on NCI-H522 lung; 28.1% with A549/ATCC NSCLC; 58.6% in the assay on 786-0 renal; 23.9% in the assay with COLO 205 colon; 61.2% in the assay with DU-145 prostate; 11.5% in the assay with K-562 leukemia. Besides, the growth is 46.3% in the assay on MALME-3M melanoma; 43.4% in the assay on MDA-MB-231 breast; 67% with RXF 393 renal; 48.3% with SF-268 CNS; 40.2% in the assay on SF-295 CNS; 56.6% in the assay with SF-539 CNS. Also, the figures for the growth with UACC-257 melanoma and with M14 melanoma were 64.7% and 20.8%, respectively.

As to `Cc1cccc(-n2c(C)nc3ccc(N4CCCNC4=O)cc3c2=O)c1`, the growth was 98.5% with NCI-H23 lung; 96.5% in the assay on NCI-H226 lung; 103% in the assay with NCI-H322M lung; 101% with HOP-62 NSCLC; 112% in the assay with NCI-H460 lung; 95.1% in the assay with HOP-92 NSCLC. Also, the growth is 96.4% in the assay on NCI-H522 lung; 102% with A549/ATCC NSCLC; 102% with 786-0 renal; 105% in the assay on COLO 205 colon; 109% with DU-145 prostate; 102% with K-562 leukemia. Moreover, the growth was 102% in the assay with MALME-3M melanoma; 106% in the assay with MDA-MB-231 breast; 116% in the assay with RXF 393 renal; 105% in the assay on SF-268 CNS; 101% in the assay with SF-295 CNS; 91.9% in the assay on SF-539 CNS. Besides, the growth with UACC-257 melanoma was 105%; with M14 melanoma, 102%.

As for `CCn1cc(C2=C(c3cn(C)c4ncccc34)C(=O)NC2=O)c2cccnc21`, the growth in the assay on NCI-H23 lung is 66.3%; in the assay with NCI-H226 lung, 57.5%; in the assay on NCI-H322M lung it was 79.6%; in the assay on HOP-62 NSCLC, 73.1%; in the assay with NCI-H460 lung, 44.5%; in the assay with HOP-92 NSCLC it was 81.4%. Also, the growth in the assay with NCI-H522 lung was 83.9%; with A549/ATCC NSCLC, 65%; in the assay with 786-0 renal, 50.5%; with COLO 205 colon it was 49%; with DU-145 prostate, 80.1%; with K-562 leukemia, 100%. For the same compound, the growth in the assay on MALME-3M melanoma was 73.8%; in the assay on MDA-MB-231 breast, 61.2%; in the assay with RXF 393 renal, 76.9%; in the assay on SF-268 CNS, 75.6%; in the assay with SF-295 CNS it was 61.4%; in the assay with SF-539 CNS, 72%. The growth with UACC-257 melanoma is 102%; in the assay with M14 melanoma, 81.8%.

Regarding `COc1cc(N2C(=O)[C@H](c3ccccc3)C2c2ccc(SC)cc2)cc(OC)c1OC` (stereo not given in full), the growth in the assay on NCI-H23 lung was 16%; in the assay on NCI-H226 lung it was 56.1%; in the assay on NCI-H322M lung it was 37.7%; in the assay on HOP-62 NSCLC it was 20.7%; with NCI-H460 lung, 4.99% (active); with HOP-92 NSCLC it was -0.302% (active). Moreover, the growth in the assay with NCI-H522 lung is -9.45% (active); in the assay with A549/ATCC NSCLC, 4.39% (active); with 786-0 renal it was 5.94% (active); in the assay with COLO 205 colon, -52% (active); in the assay on DU-145 prostate, 6.14% (active); with K-562 leukemia, 5.06% (active). In addition, the growth in the assay with MALME-3M melanoma is 63.3%; with MDA-MB-231 breast it was 28%; in the assay on RXF 393 renal, -4.2% (active); in the assay on SF-268 CNS, 25.3%; with SF-295 CNS, -6.29% (active); in the assay with SF-539 CNS, 8.41% (active). The growth was 33.3% in the assay on UACC-257 melanoma and 5.09% (active) in the assay with M14 melanoma.
